Article PMC6919601, “Identification of Plasmodium dipeptidyl aminopeptidase allosteric inhibitors by high throughput screening” (PLoS ONE, 2019)
“And” between values parts separate entries of the source, which are not always exact repeats. Equal entries are not always repeated. The whole screen tested about 110,000 compounds, of which about 230 (0.21%) showed an effect of 50% or more. This is one part of a sample in which strong results are shown more often than they occur.

The compounds below were run against DPAP1 (Plasmodium falciparum, UniProt Q8IIJ9) (assay: primary screen, percent inhibition; read by cleavage of a fluorogenic dipeptide substrate; higher = more effect of the substance).
Sequence of DPAP1 (Q8IIJ9 whole entry, looked up): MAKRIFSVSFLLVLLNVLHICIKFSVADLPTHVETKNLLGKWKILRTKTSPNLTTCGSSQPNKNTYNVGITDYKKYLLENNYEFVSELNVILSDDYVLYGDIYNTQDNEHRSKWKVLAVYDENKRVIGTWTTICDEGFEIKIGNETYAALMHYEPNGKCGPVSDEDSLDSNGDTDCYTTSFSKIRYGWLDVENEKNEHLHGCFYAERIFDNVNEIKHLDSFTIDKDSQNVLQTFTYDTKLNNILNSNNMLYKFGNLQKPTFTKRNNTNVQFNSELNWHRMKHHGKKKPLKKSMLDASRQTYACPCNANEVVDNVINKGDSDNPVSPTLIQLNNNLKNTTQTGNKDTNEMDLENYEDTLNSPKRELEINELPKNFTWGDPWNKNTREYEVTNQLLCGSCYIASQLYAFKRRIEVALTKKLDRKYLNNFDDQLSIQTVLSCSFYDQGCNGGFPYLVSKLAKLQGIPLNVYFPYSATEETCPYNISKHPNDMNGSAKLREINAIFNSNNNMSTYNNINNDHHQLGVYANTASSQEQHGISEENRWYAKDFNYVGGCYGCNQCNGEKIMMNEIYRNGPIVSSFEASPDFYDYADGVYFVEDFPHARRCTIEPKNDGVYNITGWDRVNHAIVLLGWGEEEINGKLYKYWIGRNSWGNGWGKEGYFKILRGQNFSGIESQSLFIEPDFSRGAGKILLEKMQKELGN
Parameters: species or system P. falciparum D10 trophozoite lysates; single well
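Further: 30 min substrate incubation versus DMSO and 10 µM JCP410 controls.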

Compound | % Inhibition @ 10 uM
COCCN1C(=O)/C(=C/c2ccccc2)S/C1=N\c1ccccc1 | -4.21%
Cc1ccc(S(=O)(=O)N2CCCC2)cc1S(=O)(=O)N1CCCC1 | 1.52%
CCCCCCCc1c(C#N)c(N)nc(S)c1C#N | 71.3%
Cc1[nH]nc(O)c1C(c1c(O)n[nH]c1C)c1c[nH]c2ccccc12 | -6.24%
CC1(C)Cc2c(sc3[nH]c(=S)[nH]c(=S)c23)CO1 | 15%
Cc1cc(C)c(C#N)c(SCc2ccccn2)n1 | 66.4%
CCn1ncc(Br)c1C(=O)Nc1ccc(S(=O)(=O)Nc2ccc(OC)cc2)cc1 | -4.43%
CN1CSC2=C(C#N)C(c3ccccc3Cl)CC(=O)N2C1 (stereo not shown) | 56.6%
Cc1cc(C)c2c3c1C1C=CCC1CN3C(C(=O)O)C1CC=CC21 (stereo not shown) | 3.65%
CCC(C)N(CCNC(=O)c1c2c(nc3ccccc13)C(=O)N(C1CCCCC1)C2)Cc1ccco1 (stereo not shown) | 2.48%
Cn1cccc1/C=C1/CCC(C2CCCC2)C1=O (stereo not shown) | -5.51%
CCOc1ccc(C2CC(=O)N3CN(Cc4cccnc4)CSC3=C2C#N)cc1 (stereo not shown) | 56%
CC(CCCC(C)(C)O)NC(C)Cc1ccc(F)cc1 (stereo not shown) | 4.68%
CCSc1nc(-c2ccc(OC)cc2)cc(C(F)(F)F)c1C#N | -1.4%
CC(C)C(=O)NC(c1ccc(Cl)cc1)c1ccc2cccnc2c1O (stereo not shown) | -8.88%
CCc1[nH]c2ccccc2c1C(C)c1cccnc1 (stereo not shown) | -4.49%
COc1ccc(C2CC(=O)N3CN(Cc4cccnc4)CSC3=C2C#N)cc1 (stereo not shown) | 46.3%
CSc1ccc(CN2CCN(c3cccc(Cl)c3)CC2)cc1 | 0.847%
CCOc1ccc(-c2cn3ncsc3n2)cc1 | 2.41%

Compound | % Inhibition @ 10 uM
COc1ccc(CCNC(=O)CN2C(=O)c3ccccc3C2=O)cc1 | 1.33%
COc1ccc(C(=O)CCN(C)CC(=O)O)cc1 | 55.8%
CCSc1nc(N)c(C#N)c(CC)c1C#N | 23.3%
O=C(CCN1C(=O)c2ccccc2C1=O)NCC1CCCO1 (stereo not shown) | -0.349%
Cc1ccc(N2C(=O)C3C4c5ccccc5C(C(C)O)(c5ccccc54)C3C2=O)cc1 (stereo not shown) | 53.4%
COCc1cc(C)nc(S)c1C#N | 43.7% and 44.2%
CCOc1cc(Br)c(C=C2C(=O)NC(=O)NC2=O)cc1OC | -2.39%
COc1ccc(/C=C/C(=O)N2c3ccccc3C(C)(c3ccccc3)CC2(C)C)cc1 (stereo not shown) | 56.6%
COc1ccccc1CNC(=O)[C@H](CCSC)N1Cc2ccccc2C1=O | 2.93%
CCCNC(=O)c1cc2ncc(Br)cn2n1 | 1.04%
COc1cccc(C2CC(=O)N3CN(C4CCCCC4)CSC3=C2C#N)c1OC (stereo not shown) | 21.8%
NC(=O)c1c(NC(=O)COc2ccc(Cl)cc2)sc2c1CCCCC2 | 65.1%
O=C(c1cccnc1)c1conc1C(=O)c1ccc(Br)cc1 | 91.9%
CCOc1cc(-c2cc(-c3ccc(N)cc3)nc(N)c2C#N)ccc1O | 3.26%
COc1ccc(/C(O)=C/C=N/c2ccc3c(c2)OCO3)cc1 | -4.12%
NC(=O)c1c(NC(=O)COc2ccccc2)sc2c1CCCCC2 | 1.88%
Cn1ccc(C(=O)Nc2sc3c(c2C(N)=O)CCCCC3)n1 | 47%
CN1CSC2=C(C#N)C(c3ccc(Br)cc3)CC(=O)N2C1 (stereo not shown) | 43.4%
